# Assay results: PubChem BioAssay (EPA / NIEHS)
# Calls of active or inactive are those of the source. How the source made its calls: active means hit-call score of the fitted dose curve at least 0.9, where 1 is the maximum; inactive means score below 0.9.
# Read-out: Cytochrome P450 (CYP2B6), CYP2B6 (gene 1555)
# Assay: LTEA_HepaRG_CYP2B6: Life Technologies and Expression Analysis (LTEA) Assay for Cytochrome P450 (CYP2B6) using HepaRG (AID 2283481)
# Conditions: mRNA level, 48 h; actives raise or lower the signal
# Outline: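 Read-out is CYP2B6 mRNA by TaqMan qRT-PCR, normalized to three housekeeping genes and fitted bidirectionally against 0.5% DMSO baseline. Human HepaRG cells received test chemicals for 48 h, top concentration 100 uM, half-log dilutions.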
# Chain of Cytochrome P450 2C19 (Homo sapiens) (P33261 whole entry, looked up): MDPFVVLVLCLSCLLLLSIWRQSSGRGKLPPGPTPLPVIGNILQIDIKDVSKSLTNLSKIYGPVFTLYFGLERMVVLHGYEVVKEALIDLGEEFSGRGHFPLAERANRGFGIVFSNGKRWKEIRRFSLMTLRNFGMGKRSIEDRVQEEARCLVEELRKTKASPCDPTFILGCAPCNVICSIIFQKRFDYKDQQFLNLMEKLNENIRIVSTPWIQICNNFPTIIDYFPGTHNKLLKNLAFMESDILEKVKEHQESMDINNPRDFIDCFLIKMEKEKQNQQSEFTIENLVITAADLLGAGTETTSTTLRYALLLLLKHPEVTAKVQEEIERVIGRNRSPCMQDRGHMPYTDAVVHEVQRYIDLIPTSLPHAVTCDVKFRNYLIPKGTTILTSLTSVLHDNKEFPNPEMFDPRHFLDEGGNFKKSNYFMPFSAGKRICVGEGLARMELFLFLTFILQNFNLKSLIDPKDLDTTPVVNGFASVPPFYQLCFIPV
SMILES,outcome,AC50
OCC1CO1 (stereo not given),inactive,–
CCC1(c2ccccc2)C(=O)N=C(O)NC1=O (stereo not given),–,34.7 µM (active)
CCOC(=O)c1ccccc1C(=O)OCC,inactive,–
Cc1ccc(N)cc1N,–,5 µM (active)
Nc1ccc(Cl)cc1,inactive,–
O=P(Oc1ccccc1)(Oc1ccccc1)Oc1ccccc1,–,1.23 µM (active)
CCCCCCCc1ccc(O)cc1,inactive,–
CCN(CC)c1ccccc1,inactive,–
c1ccc2c(c1)Nc1ccccc1S2,–,36.6 µM (active)
O=P1(N(CCCl)CCCl)NCCCO1 (stereo not given),–,50 µM (active)
Nc1cc2c3c(c1)C(c1ccccc1)=N[C@@H](NC(=O)c1cccnc1)C(=O)N3CC2,–,3.51 µM (active)
CCCN(CCC)c1c([N+](=O)[O-])cc(C(C)C)cc1[N+](=O)[O-],–,9.38 µM (active)
O=C(O)C1C(C(=O)O)C2(Cl)C(Cl)=C(Cl)C1(Cl)C2(Cl)Cl (stereo not given),inactive,–
O=[N+]([O-])c1ccccc1,inactive,–
CCC(C)(C)c1ccc(O)cc1,inactive,–
CC(Cl)(Cl)C(=O)O,inactive,–
Nc1ccc2ccccc2c1,–,13 µM (active)
CCCCN(CCCC)N=O,inactive,–
COCCOCCO,–,1.15 µM (active)
O=C(O)C(Cl)Cl,inactive,–

# Read-out: Cytochrome P450 2C19 (Homo sapiens) (UniProt P33261)
# Assay: LTEA_HepaRG_CYP2C19: Life Technologies and Expression Analysis (LTEA) Assay for CYP2C19 using HepaRG (AID 2283482)
# Conditions: mRNA level, 48 h; actives raise or lower the signal
# Outline: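 HepaRG, 48 h chemical exposure, 8-pt half-log series from 100 uM in 0.5% DMSO, duplicates. Readout: CYP2C19 mRNA by TaqMan qRT-PCR, housekeeping-normalized. Bidirectional fit vs DMSO baseline; phenobarbital 1mM as induction control.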
SMILES,outcome,AC50
OCC1CO1 (stereo not given),inactive,–
CCC1(c2ccccc2)C(=O)N=C(O)NC1=O (stereo not given),–,63.6 µM (active)
CCOC(=O)c1ccccc1C(=O)OCC,inactive,–
Cc1ccc(N)cc1N,inactive,–
Nc1ccc(Cl)cc1,inactive,–
O=P(Oc1ccccc1)(Oc1ccccc1)Oc1ccccc1,–,2.95 µM (active)
CCCCCCCc1ccc(O)cc1,inactive,–
CCN(CC)c1ccccc1,inactive,–
c1ccc2c(c1)Nc1ccccc1S2,–,50 µM (active)
O=P1(N(CCCl)CCCl)NCCCO1 (stereo not given),inactive,–
Nc1cc2c3c(c1)C(c1ccccc1)=N[C@@H](NC(=O)c1cccnc1)C(=O)N3CC2,–,9.8 µM (active)
CCCN(CCC)c1c([N+](=O)[O-])cc(C(C)C)cc1[N+](=O)[O-],–,9.77 µM (active)
O=C(O)C1C(C(=O)O)C2(Cl)C(Cl)=C(Cl)C1(Cl)C2(Cl)Cl (stereo not given),inactive,–
O=[N+]([O-])c1ccccc1,inactive,–
CCC(C)(C)c1ccc(O)cc1,inactive,–
CC(Cl)(Cl)C(=O)O,inactive,–
Nc1ccc2ccccc2c1,–,26.7 µM (active)
CCCCN(CCCC)N=O,inactive,–
COCCOCCO,–,2.31 µM (active)
O=C(O)C(Cl)Cl,inactive,–

# Read-out: CYP2C8 (gene 1558)
# Assay: LTEA_HepaRG_CYP2C8: Life Technologies and Expression Analysis (LTEA) Assay for CYP2C8 using HepaRG (AID 2283483)
# Conditions: mRNA level, 48 h; actives raise or lower the signal
# Outline: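 CYP2C8 expression measured by TaqMan qRT-PCR and normalized to three housekeeping genes. HepaRG cultures were treated for 48 h with an eight-point half-log series topping at 100 uM, vehicle 0.5% DMSO, duplicates; fitted both directions against DMSO.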
SMILES,outcome,AC50
OCC1CO1 (stereo not given),inactive,–
CCC1(c2ccccc2)C(=O)N=C(O)NC1=O (stereo not given),–,50 µM (active)
CCOC(=O)c1ccccc1C(=O)OCC,inactive,–
Cc1ccc(N)cc1N,inactive,–
Nc1ccc(Cl)cc1,inactive,–
O=P(Oc1ccccc1)(Oc1ccccc1)Oc1ccccc1,–,12.4 µM (active)
CCCCCCCc1ccc(O)cc1,inactive,–
CCN(CC)c1ccccc1,inactive,–
c1ccc2c(c1)Nc1ccccc1S2,inactive,–
O=P1(N(CCCl)CCCl)NCCCO1 (stereo not given),inactive,–
Nc1cc2c3c(c1)C(c1ccccc1)=N[C@@H](NC(=O)c1cccnc1)C(=O)N3CC2,inactive,–
CCCN(CCC)c1c([N+](=O)[O-])cc(C(C)C)cc1[N+](=O)[O-],–,13.2 µM (active)
O=C(O)C1C(C(=O)O)C2(Cl)C(Cl)=C(Cl)C1(Cl)C2(Cl)Cl (stereo not given),inactive,–
O=[N+]([O-])c1ccccc1,inactive,–
CCC(C)(C)c1ccc(O)cc1,inactive,–
CC(Cl)(Cl)C(=O)O,inactive,–
Nc1ccc2ccccc2c1,inactive,–
CCCCN(CCCC)N=O,inactive,–
COCCOCCO,inactive,–
O=C(O)C(Cl)Cl,inactive,–

# Read-out: CYP2C9 (gene 1559)
# Assay: LTEA_HepaRG_CYP2C9: Life Technologies and Expression Analysis (LTEA) Assay for CYP2C9 using HepaRG (AID 2283484)
# Conditions: mRNA level, 48 h; actives raise or lower the signal
# Outline: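 CYP2C9 transcript level, quantified by TaqMan qRT-PCR against three housekeeping genes, was fitted bidirectionally relative to 0.5% DMSO. HepaRG cultures were treated 48 h, in duplicate, at eight half-log concentrations topping at 100 uM.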
SMILES,outcome,AC50
OCC1CO1 (stereo not given),inactive,–
CCC1(c2ccccc2)C(=O)N=C(O)NC1=O (stereo not given),inactive,–
CCOC(=O)c1ccccc1C(=O)OCC,inactive,–
Cc1ccc(N)cc1N,inactive,–
Nc1ccc(Cl)cc1,inactive,–
O=P(Oc1ccccc1)(Oc1ccccc1)Oc1ccccc1,inactive,–
CCCCCCCc1ccc(O)cc1,inactive,–
CCN(CC)c1ccccc1,inactive,–
c1ccc2c(c1)Nc1ccccc1S2,inactive,–
O=P1(N(CCCl)CCCl)NCCCO1 (stereo not given),inactive,–
Nc1cc2c3c(c1)C(c1ccccc1)=N[C@@H](NC(=O)c1cccnc1)C(=O)N3CC2,inactive,–
CCCN(CCC)c1c([N+](=O)[O-])cc(C(C)C)cc1[N+](=O)[O-],–,12.7 µM (active)
O=C(O)C1C(C(=O)O)C2(Cl)C(Cl)=C(Cl)C1(Cl)C2(Cl)Cl (stereo not given),inactive,–
O=[N+]([O-])c1ccccc1,inactive,–
CCC(C)(C)c1ccc(O)cc1,inactive,–
CC(Cl)(Cl)C(=O)O,inactive,–
Nc1ccc2ccccc2c1,inactive,–
CCCCN(CCCC)N=O,inactive,–
COCCOCCO,inactive,–
O=C(O)C(Cl)Cl,inactive,–

# Read-out: CYP2E1 (gene 1571)
# Assay: LTEA_HepaRG_CYP2E1: Life Technologies and Expression Analysis (LTEA) Assay for CYP2E1 using HepaRG (AID 2283485)
# Conditions: mRNA level, 48 h; actives raise or lower the signal
# Outline: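 Readout is qRT-PCR of CYP2E1 mRNA, normalized to three housekeeping genes and fitted bidirectionally against 0.5% DMSO. HepaRG cells were dosed 48 h at eight concentrations, highest 100 uM with half-log dilutions.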
SMILES,outcome,AC50
OCC1CO1 (stereo not given),inactive,–
CCC1(c2ccccc2)C(=O)N=C(O)NC1=O (stereo not given),inactive,–
CCOC(=O)c1ccccc1C(=O)OCC,inactive,–
Cc1ccc(N)cc1N,–,18.6 µM (active)
Nc1ccc(Cl)cc1,inactive,–
O=P(Oc1ccccc1)(Oc1ccccc1)Oc1ccccc1,–,26.2 µM (active)
CCCCCCCc1ccc(O)cc1,inactive,–
CCN(CC)c1ccccc1,inactive,–
c1ccc2c(c1)Nc1ccccc1S2,–,66.2 µM (active)
O=P1(N(CCCl)CCCl)NCCCO1 (stereo not given),inactive,–
Nc1cc2c3c(c1)C(c1ccccc1)=N[C@@H](NC(=O)c1cccnc1)C(=O)N3CC2,–,12.2 µM (active)
CCCN(CCC)c1c([N+](=O)[O-])cc(C(C)C)cc1[N+](=O)[O-],–,67 µM (active)
O=C(O)C1C(C(=O)O)C2(Cl)C(Cl)=C(Cl)C1(Cl)C2(Cl)Cl (stereo not given),inactive,–
O=[N+]([O-])c1ccccc1,inactive,–
CCC(C)(C)c1ccc(O)cc1,inactive,–
CC(Cl)(Cl)C(=O)O,inactive,–
Nc1ccc2ccccc2c1,–,33.8 µM (active)
CCCCN(CCCC)N=O,inactive,–
COCCOCCO,inactive,–
O=C(O)C(Cl)Cl,inactive,–
